The nature of assay [1]: inhibitors of TNFa-induced NFkB p65 translocation, primary screen, imaging, HUVEC, MLSMR starter and 10KST1 sets (AID 438;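 active = inhibition above 20% together with a positive visual image hit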;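 note: compound added about 3h40 before a 20 min TNFalpha stimulation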;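 for inhibition: signal is the nuclear over cytoplasmic p65 intensity ratio per well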). The conditions noted are these: HUVEC TNFa-induced p65 nuclear translocation; cell count: measured here: nuclei count (cytotoxicity indicator), at 2.08 µM; inhibition: at 2 µM, stronger effect = higher value, 0% TNFa-plus-vehicle, 100% no-TNFa wells.
Assay [2] is described as follows: inhibitors of mutant huntingtin aggregation, primary screen, imaging, exon1htt(103Q)mCFP cells, high-content imaging (AID 483;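 active = visual image review flags a hit and inhibition of aggregation exceeds 20%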;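 note: compound exposure lasted 3 days before fixation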;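 for nuclei count: percent of the per-plate median nuclei count of sample wells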). The conditions noted are these: exon1htt(103Q)mCFP cell line, aggregate imaging, at 2 µM; inhibition of aggregation: stronger effect = higher value; nuclei count: measured here: cell count, toxicity.
Assay [3] can be described thus: inhibitors of E-selectin induction by TNFa, primary screen, imaging, HUVEC, immunofluorescence, MLSMR starter and 10KST1 sets (AID 487;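 active = visually confirmed hit in the image check and inhibition above 20%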;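 for inhibition: signal is fraction of cell area covered by stained E-selectin grains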;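 for nuclei count: 100% = median nuclei count of all wells on the same plate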). The conditions noted are these: HUVEC TNFalpha-induced E-selectin immunofluorescence imaging, at 2 µM; inhibition: stronger effect = higher value; nuclei count: measured here: cell number, toxicity.
In assay [4] the target is Voltage-gated potassium channel subunit beta-2 (Rattus norvegicus) (UniProt P62483). The assay can be described thus: KvBeta enzyme negative modulators, primary screen, biochemical, NADPH fluorescence (AID 622;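 active = fluorescence slope higher than the sample average by over 3 SD, cut at about -0.22 in these data, passing the limit was not always enough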;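 note: slope of raw intensity against log time taken from 70 to 1610 s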). The following applies: recombinant KvBeta, 4-cyanobenzaldehyde reduction, at 10 µM, stronger effect = higher value.
Assay [5] shares this target. The assay can be described thus: KvBeta positive modulators, primary screen, biochemical, NADPH fluorescence (AID 623;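 active = NADPH fluorescence slope more negative than the mean of all samples by about 3 SD, 99.7% confidence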;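 note: fluorescence intensity change per second fitted from 20 to 320 s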). The conditions noted are these: Recombinant KvBeta, NADPH fluorescence decrease slope, 10 min; at 10 µM; stronger effect = lower value.
For assay [6], the target named is Alpha-2C adrenergic receptor (Homo sapiens) (UniProt P18825). The assay can be described thus: modulators of alpha2C/GIRK thallium flux, primary screen, cell-based, HEK293 alpha2C/GIRK1/2 (AID 624;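 active = fluorescence slope after compound addition differing from the mean of all screened samples at 99.7% confidence, in either direction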;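 note: slope of fluorescence ratio to pre-addition baseline per second over 15 to 24 s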). The conditions noted are these: thallium flux BTC fluorescence, at 10 µM, actives lie on both sides.
Assay [7] is described as follows: inhibitors of Sendai virus-induced IRF3 signaling, primary screen, TLR/RLR signaling modifier project, cell-based, Sendai virus stimulus, luciferase, 10K MLSCN set (AID 602276).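 Note: firefly luciferase from ISG56 promoter only with Renilla not read in this screen; 0% = Sendai virus plus DMSO and 100% = medium plus DMSO without virus.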 The following applies: HEK293 RL24 IRF3 luciferase reporter, at 10 µM, stronger effect = higher value. In general terms: Reporter assays use an easily measured gene product as a stand-in for the process of interest.

Assay [8] is described as follows: inhibitors of poly I:C-induced TLR3 signaling, primary screen, cell-based, poly I:C stimulus, luciferase, 10K MLSCN set (AID 602277;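 active = inhibition of the reporter signal at or above 50%; inactive = inhibition below 50%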). The following applies: HEK293-TLR3 RL24 IRF3 luciferase reporter, at 10 µM, stronger effect = higher value.

Molecules are shown by their SMILES. The source made the active and inactive calls.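 Rule for the calls, unless noted: active = inhibition at or above 50% at 10 µM; inactive = inhibition below 50%.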

A word on the inhibition: it is the change of the read-out against control, counted positive when it falls.

Chain of Alpha-2C adrenergic receptor (Homo sapiens) (P18825 whole entry, looked up): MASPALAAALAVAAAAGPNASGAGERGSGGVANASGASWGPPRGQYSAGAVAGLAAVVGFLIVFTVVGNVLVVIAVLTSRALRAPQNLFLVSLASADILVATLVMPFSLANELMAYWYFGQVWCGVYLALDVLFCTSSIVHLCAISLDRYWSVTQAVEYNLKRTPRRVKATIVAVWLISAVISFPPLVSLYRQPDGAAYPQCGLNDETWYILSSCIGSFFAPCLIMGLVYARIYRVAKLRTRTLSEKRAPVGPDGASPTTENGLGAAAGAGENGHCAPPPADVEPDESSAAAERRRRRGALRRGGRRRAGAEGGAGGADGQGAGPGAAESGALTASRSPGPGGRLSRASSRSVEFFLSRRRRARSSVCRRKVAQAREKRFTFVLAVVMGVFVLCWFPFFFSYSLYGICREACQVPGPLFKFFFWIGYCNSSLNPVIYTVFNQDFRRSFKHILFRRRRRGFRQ
Chain of Voltage-gated potassium channel subunit beta-2 (Rattus norvegicus) (P62483 whole entry, looked up): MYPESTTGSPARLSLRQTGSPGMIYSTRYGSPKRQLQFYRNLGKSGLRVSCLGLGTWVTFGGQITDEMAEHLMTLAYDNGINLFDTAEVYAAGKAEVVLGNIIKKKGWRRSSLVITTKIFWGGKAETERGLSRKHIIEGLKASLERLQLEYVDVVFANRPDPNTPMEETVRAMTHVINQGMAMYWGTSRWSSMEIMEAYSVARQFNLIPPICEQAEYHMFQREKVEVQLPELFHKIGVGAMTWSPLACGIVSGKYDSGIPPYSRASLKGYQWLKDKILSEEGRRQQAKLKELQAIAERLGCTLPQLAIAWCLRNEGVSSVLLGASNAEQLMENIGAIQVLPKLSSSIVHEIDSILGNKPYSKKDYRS

Consider `COc1cccc(C2=NOC(C(=O)Nc3cc(C)nn3-c3ccccc3)C2)c1OC` (stereo not given), for which the cell count in assay [1] turned out to be 570. Also, the inhibition was -6.2% (inactive) in assay [1], -19.4% (inactive) in assay [3], 16.2% (inactive) in assay [7] and 23.8% (inactive) in assay [8]. The inhibition of aggregation in assay [2] was -1.5% (inactive). The nuclei count in assay [2] came to 105%; in assay [3], 107%. Further, the fluorescence slope in assay [4] was -0.586 (inactive). In addition, the NADPH fluorescence slope in assay [5] is -5.4e-05 (inactive). In assay [6], the slope was 0.00584 (inactive).

`O=C(NCCN1CCCCCC1)c1ccc(N2CCCC2=O)cc1`: the cell count in assay [1] stood at 561. In addition, the inhibition in assay [1] is -4.7% (inactive); in assay [3], 60.4% (inactive); in assay [7], 16.9% (inactive); in assay [8] it was 17.9% (inactive). Besides, the inhibition of aggregation in assay [2] was 23.6% (inactive). The nuclei count amounted to 84.5% in assay [2] and 24.3% in assay [3]. For the same compound, the fluorescence slope in assay [4] is -0.406 (inactive). The NADPH fluorescence slope in assay [5] was -4.1e-05 (inactive). In addition, the slope in assay [6] was 0.00534 (inactive).

Regarding `O=C(NCc1ccc2c(c1)OCO2)c1ccc(NS(=O)(=O)c2ccc3c(c2)OCCO3)cc1`, the cell count in assay [1] worked out at 499. Besides, the inhibition in assay [1] is -22.3% (inactive); in assay [3] it was -0.9% (inactive); in assay [7], 10.8% (inactive); in assay [8] it was 17.5% (inactive). In addition, the inhibition of aggregation in assay [2] is 20.4% (inactive). In addition, the nuclei count in assay [2] came to 104%; in assay [3] it was 128%. The fluorescence slope in assay [4] was -0.615 (inactive). Moreover, in assay [5], the NADPH fluorescence slope is -2.7e-05 (inactive). Also, the slope in assay [6] was 0.00624 (inactive).

As to `N#Cc1nc(COc2ccccc2Cl)oc1N1CCCCCC1`, the cell count in assay [1] worked out at 577. The inhibition is 1.1% (inactive) in assay [1], 17.1% (inactive) in assay [3], 0.19% (inactive) in assay [7] and 0.00693% (inactive) in assay [8]. Moreover, the inhibition of aggregation in assay [2] was -17.4% (inactive). In addition, the nuclei count in assay [2] was determined as 92.6%; in assay [3], 102%. Moreover, the fluorescence slope in assay [4] was -0.431 (inactive). In assay [5], the NADPH fluorescence slope is -5e-05 (inactive). In addition, the slope in assay [6] is 0.00512 (inactive).

In the case of `CCOC(=O)C(C)C1(O)c2ccccc2-c2ncccc21` (stereo not given), in assay [1], the cell count was 316. Also, the inhibition in assay [1] is 4.9% (inactive); in assay [3] it was 6.6% (inactive); in assay [7], 4.67% (inactive); in assay [8], 8.95% (inactive). Moreover, the inhibition of aggregation in assay [2] is -6.7% (inactive). In addition, the nuclei count worked out at 117% in assay [2] and 97.7% in assay [3]. Moreover, the fluorescence slope in assay [4] was -0.296 (inactive). For the same compound, in assay [5], the NADPH fluorescence slope is -6.5e-05 (inactive). In addition, in assay [6], the slope is 0.00533 (inactive).

For `CC(=O)Nc1ccc(-c2nn[nH]n2)cc1Cl`, in assay [1], the cell count was 630. Further, the inhibition was -10.7% (inactive) in assay [1], 0.8% (inactive) in assay [3], 13.2% (inactive) in assay [7] and 12.5% (inactive) in assay [8]. For the same compound, the inhibition of aggregation in assay [2] is -3% (inactive). Further, the nuclei count was found to be 69.9% in assay [2] and 97.8% in assay [3]. For the same compound, in assay [4], the fluorescence slope was -0.546 (inactive). Besides, the NADPH fluorescence slope in assay [5] was -2.3e-05 (inactive). In addition, the slope in assay [6] was 0.00431 (inactive).

As to `CC(=O)Nc1ccc(NS(=O)(=O)c2ccc(Cl)c(C(=O)O)c2)cc1`, the cell count in assay [1] is 688. For the same compound, the inhibition in assay [1] was -3.9% (inactive); in assay [3] it was -37.3% (inactive); in assay [7] it was -2.13% (inactive); in assay [8] it was 20.4% (inactive). For the same compound, the inhibition of aggregation in assay [2] was 11.4% (inactive). Moreover, the nuclei count in assay [2] is 124%; in assay [3], 128%. In addition, in assay [4], the fluorescence slope was -0.42 (inactive). Besides, the NADPH fluorescence slope in assay [5] is -3.1e-05 (inactive). In addition, the slope in assay [6] was 0.00403 (inactive).

With `Cc1ccc(S(=O)(=O)N2CCN(C(=O)CN3CCOCC3)C2C(C)C)cc1` (stereo not given), the cell count in assay [1] was 309. The inhibition in assay [1] was -5% (inactive); in assay [3] it was -99.4% (inactive); in assay [7] it was 4.53% (inactive); in assay [8], 12.9% (inactive). In assay [2], the inhibition of aggregation was -6.9% (inactive). In addition, the nuclei count in assay [2] and in assay [3] was 105% throughout. The fluorescence slope in assay [4] was -0.621 (inactive). The NADPH fluorescence slope in assay [5] was 6.8e-06 (inactive). Moreover, the slope in assay [6] is 0.0064 (inactive).

Take `COc1ccccc1-c1nnc(SCC(=O)N2CC(C)CC(C)C2)o1` (stereo not given): in assay [1], the cell count amounted to 351. For the same compound, the inhibition in assay [1] was 11.1% (inactive); in assay [3], 28% (inactive); in assay [7], 21.4% (inactive); in assay [8], 29.2% (inactive). In addition, the inhibition of aggregation in assay [2] was -3.7% (inactive). The nuclei count in assay [2] stood at 112%; in assay [3], 94.8%. Also, in assay [4], the fluorescence slope was -0.411 (inactive). In assay [5], the NADPH fluorescence slope was -5.2e-05 (inactive). Moreover, in assay [6], the slope was 0.00365 (inactive).

As to `COc1ccc(N2C(=O)C3C4C=CC(C4)C3C2=O)nn1` (stereo not given), the cell count in assay [1] came out at 719. Further, the inhibition is -5.5% (inactive) in assay [1], -182% (inactive) in assay [3], 11.4% (inactive) in assay [7] and 23.1% (inactive) in assay [8]. Further, the inhibition of aggregation in assay [2] is -9.5% (inactive). For the same compound, the nuclei count in assay [2] stood at 100%; in assay [3] it was 142%. The fluorescence slope in assay [4] is -0.44 (inactive). In addition, in assay [5], the NADPH fluorescence slope is -0.000108 (inactive). In addition, in assay [6], the slope was 0.00628 (inactive).
